# Test results: PubChem BioAssay (EPA / NIEHS)
# Inconclusive results are not listed. Where a structure was tested more than once in an assay, its records may differ in their call. Activity calls are given as the source filed them. Rule for the calls, unless noted: active = hit-call score of the fitted dose curve at least 0.9, where 1 is the maximum; inactive = score below 0.9.
# Tests used:
# [1] = read-out: Plasminogen activator inhibitor-1 (PAI1), SERPINE1 (gene 5054); assay: BSK_CASM3C_PAI1: BioMAP Diversity Plus: CASM3C Assay for Plasminogen activator inhibitor-1 (PAI1) Biomarker Activity (AID 2284284); settings: primary human coronary artery smooth muscle cells;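 note: PAI-1 protein level measured by ELISA 24 h after dosing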
# [2] = read-out: Monocyte Chemoattractant Protein-1 (MCP1), CCL2 (gene 6347); assay: BSK_hDFCGF_MCP1: BioMAP Diversity Plus: hDFCGF Assay for Monocyte Chemoattractant Protein-1 (MCP1) Biomarker Activity (AID 2284285); settings: primary human foreskin fibroblasts
# Method in brief: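 Human foreskin fibroblasts (hDFCGF system) were exposed to compound and secreted MCP-1 was measured by ELISA after 24 hours. Activity was fitted relative to DMSO. Cytotoxicity was checked by SRB total-protein staining in parallel cultures.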
# [3] = read-out: Vascular cell adhesion molecule 1 (VCAM1), VCAM1 (gene 7412); assay: BSK_IMphg_VCAM1: BioMAP Diversity Plus: IMphg Assay for Vascular cell adhesion molecule 1 (VCAM1) Biomarker Activity (AID 2284286); settings: primary human endothelial cells with macrophages
# Method in brief: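 Human venular endothelial cells co-cultured with macrophages; VCAM-1 quantified by ELISA 24 h after dosing, fitted in the positive direction against DMSO. Cytotoxicity was checked in parallel cultures by SRB total-protein staining (0.1% SRB after 10% TCA fixation, 560 nm).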
# [4] = read-out: Intercellular Adhesion Molecule 1 (ICAM1), ICAM1 (gene 3383); assay: BSK_hDFCGF_ICAM1: BioMAP Diversity Plus: hDFCGF Assay for Intercellular Adhesion Molecule 1 (ICAM1) Biomarker Activity (AID 2284287); settings: primary human foreskin fibroblasts
# Method in brief: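 Primary human foreskin fibroblasts (hDFCGF system) dosed with chemical; ICAM-1 quantified by ELISA at 24 h relative to DMSO. Parallel SRB total-protein staining to assess overt cytotoxicity.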
# CD40, CD40 (gene 958) = assay: BSK_IMphg_CD40: BioMAP Diversity Plus: IMphg Assay for CD40 Biomarker Activity (AID 2284288); settings: primary human endothelial cells with macrophages
# Method in brief: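 Venular endothelial cells co-cultured with macrophages (human primary), CD40 measured by ELISA 24 h after dosing. Positive-direction fit vs DMSO baseline; cytotoxicity tracked by SRB total-protein staining in parallel cultures.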
# [5] = read-out: TIMP metallopeptidase inhibitor 2 (TIMP2), TIMP2 (gene 7077); assay: BSK_hDFCGF_TIMP2: BioMAP Diversity Plus: hDFCGF Assay for TIMP metallopeptidase inhibitor 2 (TIMP2) Biomarker Activity (AID 2284289); settings: primary human foreskin fibroblasts
# Method in brief: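 Primary human foreskin fibroblasts in the hDFCGF system, dosed for 24 h; TIMP-2 level measured by ELISA, fitted in the positive direction against DMSO; cytotoxicity checked in parallel by sulforhodamine B total protein staining.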
# [6] = read-out: Interleukin-1 alpha (IL1a), IL1A (gene 3552); assay: BSK_IMphg_IL1a: BioMAP Diversity Plus: IMphg Assay for Interleukin-1 alpha (IL1a) Biomarker Activity (AID 2284290); settings: primary human endothelial cells with macrophages
# Method in brief: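 Human venular endothelial cells co-cultured with macrophages, IMphg system. IL-1α is measured by ELISA 24 h after dosing and fitted in the positive direction against DMSO. Cytotoxicity is assessed by SRB staining of parallel cultures.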
# [7] = read-out: E-selectin (Homo sapiens) (UniProt P16581); assay: BSK_IMphg_ESelectin: BioMAP Diversity Plus: IMphg Assay for Eselectin Biomarker Activity (AID 2284291); settings: primary human endothelial cells with macrophages
# Method in brief: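 Human venular endothelial cell–macrophage co-culture, E-selectin measured by ELISA 24 h after chemical dosing. Signal fitted in the positive direction against DMSO as negative control and baseline.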
# [8] = BSK_IMphg_SRB: Viability Assessment in the BioMAP Diversity Plus: IMphg Assay (AID 2284292); settings: primary human endothelial cells with macrophages;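 note: measured one day after compound addition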
# Method in brief: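 Human venular endothelial cells with macrophages, 24 h after chemical dosing; total protein by 0.1% SRB staining after 10% TCA fixation, read at 560 nm. Positive-direction fitting versus DMSO baseline.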
# [9] = read-out: Macrophage colony-stimulating factor (MCSF), CSF1 (gene 1435); assay: BSK_IMphg_MCSF: BioMAP Diversity Plus: IMphg Assay for Macrophage colony-stimulating factor (MCSF) Biomarker Activity (AID 2284293); settings: primary human endothelial cells with macrophages
# Method in brief: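 Co-culture of human venular endothelial cells and macrophages, 24 hours of chemical exposure. M-CSF quantified by ELISA, with parallel SRB total-protein staining for cytotoxicity; activity fitted relative to DMSO.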
# [10] = read-out: Interleukin-10 (IL10), IL10 (gene 3586); assay: BSK_IMphg_IL10: BioMAP Diversity Plus: IMphg Assay for Interleukin-10 (IL10) Biomarker Activity (AID 2284294); settings: primary human endothelial cells with macrophages
# Method in brief: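 Human venular endothelial cells cocultured with macrophages, dosed 24 h; IL-10 measured by ELISA, activity relative to DMSO. Cytotoxicity assessed in parallel cultures by sulforhodamine B total-protein staining.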
# [11] = BSK_IMphg_SRB.Mphg: Macrophage Viability Assessment in the BioMAP Diversity Plus: IMphg Assay (AID 2284295); settings: primary human endothelial cells with macrophages
# Method in brief: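 Venular endothelial cells co-cultured with macrophages, read 24 h after dosing. Total protein measured by 0.1% SRB staining after 10% TCA fixation, absorbance at 560 nm. Fitted in positive direction against DMSO baseline.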
# [12] = read-out: Thrombomodulin, THBD (gene 7056); assay: BSK_LPS_Thrombomodulin: BioMAP Diversity Plus: LPS Assay for Thrombomodulin Biomarker Activity (AID 2284296); settings: primary human HUVEC with PBMC
# Method in brief: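 Human umbilical vein endothelial cells co-cultured with PBMC and stimulated with LPS; cell-surface thrombomodulin measured by ELISA 24 hours after compound. Gain or loss versus DMSO; cytotoxicity checked by SRB staining in parallel cultures.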
# CD69, CD69 (gene 969) = assay: BSK_LPS_CD69: BioMAP Diversity Plus: LPS Assay for CD69 Biomarker Activity (AID 2284303); settings: primary human HUVEC with PBMC
# Method in brief: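 Human umbilical vein endothelial cells co-cultured with PBMC under LPS stimulation, chemical exposure 24 h; cell-surface CD69 measured by ELISA and fitted in the positive direction versus DMSO.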
# TTR (gene 7276) = assay: CCTE_GLTED_hTTR_0.5uM: CCTE's human Transthyretin (hTTR) Inhibition Assay, with 0.5uM TTR, Great Lakes Toxicology and Ecology Division (GLTED) Lab (AID 2284320)
# Method in brief: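 Cell-free displacement assay in which human TTR at 0.5 uM was incubated with test chemical for 2 h. Displacement of the ANSA probe was read by fluorescence at 380 nm excitation/475 nm emission. Loss of signal was fitted in the positive direction versus DMSO.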
# [13] = CCTE_Mundy_HCI_iCellGluta_NOG_NeuronCount: CCTE's Neurite Outgrowth Assay in iCellGluta cells for Neuron Count, Mundy Lab (AID 2284340; active = hit-call score of the fitted dose curve at least 0.9, where 1 is the maximum;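 note: cells fixed about 48 h after compound addition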)
# Method in brief: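 Neuron count read by automated high-content imaging of Hoechst 33342 and betaIII-tubulin/Alexa Fluor-488 labelling in human iPSC glutamatergic neurons. Activity fitted relative to DMSO.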
# Chain of E-selectin (Homo sapiens) (P16581 whole entry, looked up): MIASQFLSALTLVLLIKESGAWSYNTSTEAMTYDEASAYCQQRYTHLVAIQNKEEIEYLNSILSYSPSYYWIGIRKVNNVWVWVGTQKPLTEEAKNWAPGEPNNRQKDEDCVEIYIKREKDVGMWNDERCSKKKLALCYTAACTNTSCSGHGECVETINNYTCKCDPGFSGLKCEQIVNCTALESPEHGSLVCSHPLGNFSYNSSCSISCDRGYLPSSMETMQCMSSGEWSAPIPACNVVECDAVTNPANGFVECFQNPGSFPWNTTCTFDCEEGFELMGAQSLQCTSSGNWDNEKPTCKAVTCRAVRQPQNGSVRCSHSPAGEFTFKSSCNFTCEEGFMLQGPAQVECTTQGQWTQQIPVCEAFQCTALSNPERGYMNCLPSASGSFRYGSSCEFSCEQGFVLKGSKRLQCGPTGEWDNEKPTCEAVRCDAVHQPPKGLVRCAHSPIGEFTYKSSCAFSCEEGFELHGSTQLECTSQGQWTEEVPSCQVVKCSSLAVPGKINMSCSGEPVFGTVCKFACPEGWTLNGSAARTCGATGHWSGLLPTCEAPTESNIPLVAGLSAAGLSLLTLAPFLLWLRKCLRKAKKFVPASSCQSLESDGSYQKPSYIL
compound,measurement,setting,value
O=C(O)C(F)(F)C(F)(F)C(F)(F)C(F)(F)C(F)(F)C(F)(F)C(F)F,outcome,[1],inactive
same,outcome,[2],inactive
same,outcome,[3],inactive
same,outcome,[4],inactive
same,outcome,"CD40, CD40 (gene 958)",inactive
same,AC50,[5],957 nM (active)
same,outcome,[5],inactive
same,outcome,[6],inactive
same,outcome,[7],inactive
same,outcome,[8],inactive
same,outcome,[9],inactive
same,outcome,[10],inactive
same,outcome,[11],inactive
same,outcome,[12],inactive
same,outcome,"CD69, CD69 (gene 969)",inactive
same,AC50,TTR (gene 7276),0.275 µM (active)
CO[Si](C)(CCC(F)(F)C(F)(F)C(F)(F)C(F)(F)C(F)(F)C(F)(F)F)OC,outcome,[1],inactive
same,outcome,[2],inactive
same,outcome,[3],inactive
same,outcome,[4],inactive
same,outcome,"CD40, CD40 (gene 958)",inactive
same,outcome,[5],inactive
same,outcome,[6],inactive
same,outcome,[7],inactive
same,outcome,[8],inactive
same,outcome,[9],inactive
same,outcome,[10],inactive
same,outcome,[11],inactive
same,outcome,[12],inactive
same,outcome,"CD69, CD69 (gene 969)",inactive
NC(=O)C(F)(F)C(F)(F)C(F)(F)F,outcome,[1],inactive
same,outcome,[2],inactive
same,outcome,[3],inactive
same,outcome,[4],inactive
same,outcome,"CD40, CD40 (gene 958)",inactive
same,outcome,[5],inactive
same,outcome,[6],inactive
same,outcome,[7],inactive
same,outcome,[8],inactive
same,outcome,[9],inactive
same,outcome,[10],inactive
same,outcome,[11],inactive
same,outcome,[12],inactive
same,outcome,"CD69, CD69 (gene 969)",inactive
C=CC(=O)OCC(F)(F)C(F)(F)C(F)(F)C(F)(F)C(F)(F)C(F)(F)C(F)(F)C(F)F,outcome,[1],inactive
same,AC50,[2],6.81 µM (active)
same,outcome,[2],inactive
same,outcome,[3],inactive
same,AC50,[4],20.3 µM (active)
same,outcome,[4],inactive
same,outcome,"CD40, CD40 (gene 958)",inactive
same,outcome,[5],inactive
same,outcome,[6],inactive
same,outcome,[7],inactive
same,outcome,[8],inactive
same,outcome,[9],inactive
same,outcome,[10],inactive
same,AC50,[11],7.9 µM (active)
same,outcome,[11],inactive
same,AC50,[12],26.9 µM (active)
same,outcome,[12],inactive
same,AC50,"CD69, CD69 (gene 969)",23.2 µM (active)
same,outcome,"CD69, CD69 (gene 969)",inactive
same,AC50,TTR (gene 7276),1.84 µM (active)
FC(F)(F)C(F)(F)C(F)(F)CC1CO1 (configuration not stated),outcome,[1],inactive
same,outcome,[2],inactive
same,outcome,[3],inactive
same,outcome,[4],inactive
same,outcome,"CD40, CD40 (gene 958)",inactive
same,AC50,[5],1970 nM (active)
same,outcome,[5],inactive
same,outcome,[6],inactive
same,outcome,[7],inactive
same,outcome,[8],inactive
same,outcome,[9],inactive
same,outcome,[10],inactive
same,outcome,[11],inactive
same,outcome,[12],inactive
same,outcome,"CD69, CD69 (gene 969)",inactive
OCC(O)CC(F)(F)C(F)(F)C(F)(F)C(F)(F)C(F)(F)C(F)(F)C(F)(F)C(F)(F)F (configuration not stated),outcome,[1],inactive
same,outcome,[2],inactive
same,outcome,[3],inactive
same,outcome,[4],inactive
same,outcome,"CD40, CD40 (gene 958)",inactive
same,outcome,[5],inactive
same,outcome,[6],inactive
same,outcome,[7],inactive
same,outcome,[8],inactive
same,outcome,[9],inactive
same,outcome,[10],inactive
same,outcome,[11],inactive
same,outcome,[12],inactive
same,outcome,"CD69, CD69 (gene 969)",inactive
OCC(F)(F)C(F)(F)C(F)(F)CO,outcome,[1],inactive
same,outcome,[2],inactive
same,outcome,[3],inactive
same,outcome,[4],inactive
same,outcome,"CD40, CD40 (gene 958)",inactive
same,outcome,[5],inactive
same,outcome,[6],inactive
same,outcome,[7],inactive
same,outcome,[8],inactive
same,outcome,[9],inactive
same,outcome,[10],inactive
same,outcome,[11],inactive
same,outcome,[12],inactive
same,outcome,"CD69, CD69 (gene 969)",inactive
C[Si](Cl)(Cl)CCC(F)(F)C(F)(F)C(F)(F)C(F)(F)C(F)(F)C(F)(F)F,outcome,[1],inactive
same,AC50,[2],0.441 µM (active)
same,outcome,[2],inactive
same,outcome,[3],inactive
same,AC50,[4],2.46 µM (active)
same,outcome,[4],inactive
same,outcome,"CD40, CD40 (gene 958)",inactive
same,AC50,[5],236 nM (active)
same,outcome,[5],inactive
same,outcome,[6],inactive
same,outcome,[7],inactive
same,outcome,[8],inactive
same,outcome,[9],inactive
same,outcome,[10],inactive
same,outcome,[11],inactive
same,outcome,[12],inactive
same,outcome,"CD69, CD69 (gene 969)",inactive
O=S(=O)(O)CCC(F)(F)C(F)(F)C(F)(F)C(F)(F)C(F)(F)C(F)(F)C(F)(F)C(F)(F)F,outcome,[1],inactive
same,outcome,[2],inactive
same,outcome,[3],inactive
same,AC50,[4],22.4 µM (active)
same,outcome,[4],inactive
same,AC50,"CD40, CD40 (gene 958)",20.9 µM (active)
same,outcome,"CD40, CD40 (gene 958)",inactive
same,outcome,[5],inactive
same,outcome,[6],inactive
same,AC50,[7],21.3 µM (active)
same,outcome,[7],inactive
same,outcome,[8],inactive
same,outcome,[9],inactive
same,AC50,[10],30 µM (active)
same,outcome,[11],inactive
same,AC50,[12],8.71 µM (active)
same,outcome,[12],inactive
same,outcome,"CD69, CD69 (gene 969)",inactive
same,AC50,TTR (gene 7276),8.98 µM (active)
same,outcome,[13],inactive
NC(=O)C(F)(F)C(F)(F)C(F)(F)C(F)(F)C(N)=O,outcome,[1],inactive
same,outcome,[2],inactive
same,outcome,[3],inactive
same,AC50,[4],17.6 µM (active)
same,outcome,[4],inactive
same,outcome,"CD40, CD40 (gene 958)",inactive
same,AC50,[5],220 nM (active)
same,outcome,[5],inactive
same,outcome,[6],inactive
same,outcome,[7],inactive
same,outcome,[8],inactive
same,outcome,[9],inactive
same,outcome,[10],inactive
same,outcome,[11],inactive
same,AC50,[12],0.598 µM (active)
same,outcome,[12],inactive
same,outcome,"CD69, CD69 (gene 969)",inactive
same,AC50,TTR (gene 7276),44.1 µM (active)
same,outcome,[13],inactive
CN(C(=O)C(F)(F)C(F)(F)C(F)(F)F)[Si](C)(C)C,outcome,[1],inactive
same,outcome,[2],inactive
same,outcome,[3],inactive
same,outcome,[4],inactive
same,outcome,"CD40, CD40 (gene 958)",inactive
same,outcome,[5],inactive
same,outcome,[6],inactive
same,outcome,[7],inactive
same,outcome,[8],inactive
same,outcome,[9],inactive
same,outcome,[10],inactive
same,outcome,[11],inactive
same,outcome,[12],inactive
same,outcome,"CD69, CD69 (gene 969)",inactive
